PubChem BioAssay (Tox21)
Records with an inconclusive call do not appear. Active and inactive are the calls of the source. Unless noted, the call rests on the fitted dose curve; in most records, active means well fitted curve in the direction sought with a large enough effect in the repeat runs; inconclusive means weak or mixed curves; inactive means no such curve, though single readings can be large; an effect the other way counts as inactive or inconclusive.

What was measured:
[1] = qHTS assay to identify small molecule antagonists of the thyroid receptor (TR) signaling pathway - cell viability counter screen (AID 743064); further: nearly all actives have a fitted effect of over 50% in size
Outline: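 GH3.TRE-Luc rat pituitary cells dosed after 4 hr plating, co-stimulated with T3 at 1 nM final, incubated 23.5 h at 37 C. Viability measured in the same wells by CellTiter-Fluor fluorescence after 30 min further at 37 C.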

[2] = qHTS assay to identify small molecule antagonists of the thyroid receptor (TR) signaling pathway (AID 743065); further: series mostly up to about 70 µM; nearly all actives have a fitted effect of over 55% in size
Outline: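 GH3.TRE-Luc rat pituitary cells (two TREs driving luciferase) were dosed with compound, then stimulated with 1 nM T3 (final) for 23.5 h at 37 C. ONE-Glo luminescence was the read-out, with CellTiter-Fluor fluorescence as the cytotoxicity counter-screen.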

[3] = tested on: thyroid hormone receptor (rat, GH3 cells); assay: qHTS assay to identify small molecule agonists of the thyroid receptor (TR) signaling pathway (AID 743066; calls by dose curve)
[4] = target: Estrogen receptor (Homo sapiens) (UniProt P03372); assay: qHTS assay to identify small molecule antagonists of the estrogen receptor alpha (ER-alpha) signaling pathway (AID 743069; active means well fitted curve in the direction sought with a large enough effect in the signal ratio in the repeat runs, not every such curve was filed as active; the % refers to the signal ratio)
Outline: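 In this cell-based reporter format, GripTite HEK293 cells harbouring ER-alpha-UAS-bla were grown overnight with 2% charcoal-stripped FBS, dosed with DMSO-dissolved compounds, then challenged with 17beta-estradiol. After 18 hr at 37C, beta-lactamase activity was detected by FRET fluorescence.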

[5] = qHTS assay to identify small molecule antagonists of the estrogen receptor alpha (ER-alpha) signaling pathway - cell viability counter screen (AID 743074; calls by dose curve; further: nearly all actives have a fitted effect of over 45% in size)
[6] = target: Estrogen receptor (Homo sapiens) (UniProt P03372); assay: qHTS assay to identify small molecule agonists of the estrogen receptor alpha (ER-alpha) signaling pathway (AID 743075; calls by dose curve)
[7] = target: Estrogen receptor (Homo sapiens) (UniProt P03372); assay: qHTS assay to identify small molecule agonists of the estrogen receptor alpha (ER-alpha) signaling pathway using the BG1 cell line (AID 743079); further: nearly all actives have a fitted effect of over 20% in size
[8] = qHTS assay to identify small molecule antagonists of the estrogen receptor alpha (ER-alpha) signaling pathway using the BG1 cell line (AID 743080; calls by dose curve;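 further: BG1 cells stimulated with 17beta-estradiol alongside compound; series mostly up to about 70 µM; nearly all actives have a fitted effect of over 25% in size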)
Outline: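 BG1Luc4E2, endogenous ER-alpha, 4xERE-luc; 5 d charcoal-stripped FBS, phenol red free; 24 h plating; cpd + 17beta-estradiol 21.5 h, 37 C/5% CO2; CellTiter-Fluor viability 30 min, then ONE-Glo luciferase 30 min RT.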

[9] = qHTS assay to identify small molecule antagonists of the estrogen receptor alpha (ER-alpha) signaling pathway using the BG1 cell line - cell viability counter screen (AID 743081);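 further: compound given together with 17beta-estradiol as the ER stimulus; series mostly up to about 70 µM; nearly all actives have a fitted effect of over 45% in size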
[10] = target: Aromatase (Homo sapiens) (UniProt P11511); assay: qHTS assay to identify aromatase inhibitors (AID 743083); further: series mostly up to about 70 µM; nearly all actives have a fitted effect of over 55% in size
[11] = qHTS assay to identify aromatase inhibitors - cell viability counter screen (AID 743084);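 further: cells stimulated with testosterone during compound exposure; nearly all actives have a fitted effect of over 55% in size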
[12] = qHTS assay to identify small molecule that activate the aryl hydrocarbon receptor (AhR) signaling pathway - cell viability counter screen (AID 743086);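 further: HepG2 liver cells carrying the AhR DRE luciferase reporter; series mostly up to about 70 µM; nearly all actives have a fitted effect of over 45% in size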
Outline: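 HepG2-AhR-luc (HG2L7.5c1) cells, 4000/well, treated 24 h at 37 C with compound; viability measured as CellTiter-Fluor fluorescence after 30 min in the same wells as the luciferase read.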

[13] = target: Peroxisome proliferator-activated receptor gamma (Homo sapiens) (UniProt P37231); assay: qHTS assay to identify small molecule agonists of the peroxisome proliferator-activated receptor gamma (PPARg) signaling pathway (AID 743094; active means well fitted activation curve with a large enough effect in the signal ratio in the repeat runs, not every such curve was filed as active; the % refers to the signal ratio)
Outline: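 Agonism was assessed in a beta-lactamase reporter system, HEK293H cells with a stably integrated UAS-bla construct under PPARg control; the 17 h treatment at 37C preceded a 1 h room-temperature FRET substrate read.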

[14] = target: Peroxisome proliferator-activated receptor gamma (Homo sapiens) (UniProt P37231); assay: qHTS assay to identify small molecule antagonists of the peroxisome proliferator-activated receptor gamma (PPARg) signaling pathway (AID 743191; calls by dose curve; further: series mostly up to about 63 µM; nearly all actives have a fitted effect of over 30% in size)
Outline: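 GeneBLAzer PPARg UAS-bla HEK293H cells, 5 h post-plating, exposed to compounds 17 h at 37C. LiveBLAzer B/G FRET substrate added for 1 h at room temperature; beta-lactamase reporter read by fluorescence intensity.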

[15] = qHTS assay to identify small molecule antagonists of the peroxisome proliferator-activated receptor gamma (PPARg) signaling pathway - cell viability counter screen (AID 743194); conditions: Potency: co-treated with 50 nM rosiglitazone; further: nearly all actives have a fitted effect of over 55% in size
Outline: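 Cytotoxicity counter screen in PPARg-bla HEK293H cells, same wells as reporter assay. Compounds plus 50 nM rosiglitazone (final) for 17 h at 37 C, then viability read by CellTiter-Glo luminescence.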

[16] = qHTS assay for small molecule agonists of the antioxidant response element (ARE) signaling pathway (AID 743202; active means well fitted activation curve with a large enough effect in the signal ratio in the repeat runs, not every such curve was filed as active; the % refers to the signal ratio)
Outline: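 HepG2 ARE-bla cells; 16 h treatment at 37 C; FRET-based beta-lactamase fluorescence read after 2 h substrate incubation at room temperature.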

[17] = qHTS assay for small molecule agonists of the antioxidant response element (ARE) signaling pathway - cell viability counter screen (AID 743203; calls by dose curve; further: nearly all actives have a fitted effect of over 55% in size)
Outline: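 ATP content via CellTiter-Glo luminescence served as the viability measure. Cells: ARE-bla HepG2, 2,000 per well. Exposure: 16 hrs, 37C/5% CO2.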

[18] = qHTS assay for small molecule activators of the heat shock response signaling pathway - cell viability counter screen (AID 743209); further: nearly all actives have a fitted effect of over 50% in size
Outline: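 Compounds dissolved in DMSO were added to overnight-plated HSE-bla HeLa cells and left 5 h at 37 C. Cell viability was quantified by luminescence using CellTiter-Glo.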

[19] = qHTS assay for small molecule activators of the heat shock response signaling pathway (AID 743210; active means well fitted activation curve with a large enough effect in the signal ratio in the repeat runs, with a control signal flat, not every such curve was filed as active; the % refers to the signal ratio;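 further: HeLa cells with beta-lactamase reporter driven by heat shock elements; series mostly up to about 63 µM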)
Outline: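 Following overnight attachment, HSE-bla HeLa cells received test compounds for 5 h at 37 C; beta-lactamase activity was then detected via FRET substrate fluorescence.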

[20] = target: Aryl hydrocarbon receptor (Homo sapiens) (UniProt P35869); assay: qHTS assay to identify small molecule that activate the aryl hydrocarbon receptor (AhR) signaling pathway (AID 743085);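 further: HG2L7.5c1 human HepG2 liver cells with stably integrated DRE-driven firefly reporter; series mostly up to about 70 µM; nearly all actives have a fitted effect of over 15% in size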
Outline: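 HepG2 cells stably carrying a 20-DRE firefly luciferase reporter (HG2L7.5c1) treated with compound for 24 hr at 37C. Luciferase read by ONE-Glo luminescence, with CellTiter-Fluor viability read first.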

Measured: Potency

Chain of Estrogen receptor (Homo sapiens) (P03372 whole entry, looked up): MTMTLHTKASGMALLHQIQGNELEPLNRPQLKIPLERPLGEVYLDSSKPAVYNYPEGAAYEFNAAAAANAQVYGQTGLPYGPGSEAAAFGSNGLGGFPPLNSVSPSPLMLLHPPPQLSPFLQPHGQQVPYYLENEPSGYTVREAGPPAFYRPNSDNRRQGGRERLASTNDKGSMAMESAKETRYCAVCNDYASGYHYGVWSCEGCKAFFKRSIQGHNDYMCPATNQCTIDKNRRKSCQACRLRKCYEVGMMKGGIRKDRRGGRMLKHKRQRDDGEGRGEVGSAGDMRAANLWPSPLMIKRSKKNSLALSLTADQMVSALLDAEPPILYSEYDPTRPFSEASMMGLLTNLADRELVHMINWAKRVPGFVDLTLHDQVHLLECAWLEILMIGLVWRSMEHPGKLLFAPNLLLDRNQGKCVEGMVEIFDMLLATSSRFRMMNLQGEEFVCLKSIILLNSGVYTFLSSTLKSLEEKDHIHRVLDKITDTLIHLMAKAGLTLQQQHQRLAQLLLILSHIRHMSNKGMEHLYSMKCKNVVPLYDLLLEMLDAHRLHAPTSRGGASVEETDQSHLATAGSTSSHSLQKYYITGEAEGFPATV
Chain of Aromatase (Homo sapiens) (P11511 whole entry, looked up): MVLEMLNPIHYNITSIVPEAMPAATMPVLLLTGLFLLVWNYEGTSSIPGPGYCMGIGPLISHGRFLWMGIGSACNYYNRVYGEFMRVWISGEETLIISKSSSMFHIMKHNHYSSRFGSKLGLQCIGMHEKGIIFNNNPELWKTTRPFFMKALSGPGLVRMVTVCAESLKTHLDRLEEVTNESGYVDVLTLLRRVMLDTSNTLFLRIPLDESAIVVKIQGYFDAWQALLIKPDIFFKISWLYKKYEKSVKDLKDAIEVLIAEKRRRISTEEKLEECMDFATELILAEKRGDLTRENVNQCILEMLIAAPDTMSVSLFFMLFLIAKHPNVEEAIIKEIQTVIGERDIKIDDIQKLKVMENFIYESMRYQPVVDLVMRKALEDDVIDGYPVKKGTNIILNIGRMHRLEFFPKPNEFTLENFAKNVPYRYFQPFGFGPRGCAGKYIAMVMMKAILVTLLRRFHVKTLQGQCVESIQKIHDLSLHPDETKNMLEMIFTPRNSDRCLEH
Chain of Peroxisome proliferator-activated receptor gamma (Homo sapiens) (P37231 whole entry, looked up): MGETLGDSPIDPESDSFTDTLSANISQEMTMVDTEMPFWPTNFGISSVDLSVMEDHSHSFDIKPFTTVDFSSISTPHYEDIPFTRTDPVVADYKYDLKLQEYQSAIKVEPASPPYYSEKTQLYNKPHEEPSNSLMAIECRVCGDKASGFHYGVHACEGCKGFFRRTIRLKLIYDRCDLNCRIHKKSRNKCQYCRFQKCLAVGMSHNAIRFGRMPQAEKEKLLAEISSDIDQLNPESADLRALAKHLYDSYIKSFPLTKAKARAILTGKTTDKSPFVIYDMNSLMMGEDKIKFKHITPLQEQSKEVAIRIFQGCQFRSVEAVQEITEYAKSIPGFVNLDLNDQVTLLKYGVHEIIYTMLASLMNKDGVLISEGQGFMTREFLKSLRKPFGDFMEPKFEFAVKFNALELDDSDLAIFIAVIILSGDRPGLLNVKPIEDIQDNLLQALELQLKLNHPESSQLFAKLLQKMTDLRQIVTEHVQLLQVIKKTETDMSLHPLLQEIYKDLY
Chain of Aryl hydrocarbon receptor (Homo sapiens) (P35869 whole entry, looked up): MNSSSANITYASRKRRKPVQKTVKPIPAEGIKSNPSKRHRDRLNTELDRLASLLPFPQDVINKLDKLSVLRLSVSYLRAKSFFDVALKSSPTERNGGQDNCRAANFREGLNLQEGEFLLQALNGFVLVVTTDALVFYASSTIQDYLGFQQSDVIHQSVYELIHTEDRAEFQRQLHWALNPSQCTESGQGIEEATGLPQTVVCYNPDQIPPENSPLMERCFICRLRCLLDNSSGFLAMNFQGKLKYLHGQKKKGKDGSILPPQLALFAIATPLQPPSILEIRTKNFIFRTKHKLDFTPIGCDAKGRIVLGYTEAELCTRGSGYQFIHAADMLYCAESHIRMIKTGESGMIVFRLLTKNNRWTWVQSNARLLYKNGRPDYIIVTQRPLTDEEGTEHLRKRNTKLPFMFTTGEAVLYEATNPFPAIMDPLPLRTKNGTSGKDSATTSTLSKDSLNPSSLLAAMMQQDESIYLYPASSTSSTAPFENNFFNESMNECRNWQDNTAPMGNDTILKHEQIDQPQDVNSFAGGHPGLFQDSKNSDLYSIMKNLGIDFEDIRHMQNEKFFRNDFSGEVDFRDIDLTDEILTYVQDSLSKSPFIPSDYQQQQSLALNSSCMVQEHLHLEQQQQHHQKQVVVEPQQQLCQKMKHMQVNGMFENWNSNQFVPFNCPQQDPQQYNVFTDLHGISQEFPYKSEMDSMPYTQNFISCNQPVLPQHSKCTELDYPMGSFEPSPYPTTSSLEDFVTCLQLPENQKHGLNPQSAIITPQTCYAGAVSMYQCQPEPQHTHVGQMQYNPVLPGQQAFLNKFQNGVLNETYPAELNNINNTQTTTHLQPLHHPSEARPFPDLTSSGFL

CC(C)(C)NCC(O)c1ccccc1Cl (stereo unspecified)
not listed: [20]
inactive: all other assays above

C[N+]1(CCC(C(N)=O)(c2ccccc2)c2ccccc2)CCCCC1
not listed: [14]
inactive: all other assays above

NC(=O)CF
not listed: [18]
inactive: all other assays above

CCCC[N+](CCCC)(CCCC)CCCC
not listed: [8]
inactive: all other assays above

c1ccc2c(c1)sc1ccccc12
not listed: [8] | [14] | [15] | [16]
inactive: all other assays above

C=CC(=O)NC(C)(C)CC(C)=O
not listed: [13] | [14]
inactive: all other assays above

CCCCC1C(=O)NC(=O)N(C2CCCCC2)C1=O (stereo unspecified)
not listed: [8] | [13] | [14] | [18]
inactive: all other assays above

COC(=O)C1(O)c2ccccc2-c2ccccc21
not listed: [8] | [13] | [14] | [16] | [19]
inactive: all other assays above
